In paper PMC5540273 (PLoS ONE, 2017) one finds Kd data, which are given here for 25 compounds.

One experiment has as its system T1, DRAK1.
T1 construct: gene STK17A

In a further experiment the test system is T2, DCAMKL2.
T2 construct: gene DCLK2

The next experiment concerns T3, DMPK2.
T3 construct: gene CDC42BPG

The next experiment relates to T4, DRAK2.
T4 construct: gene STK17B
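Further: kd values determined as follow-up on hits from a single-replicate KINOMEscan panel screen.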

Usually Kd stands for the free concentration of one partner at which half of the binding sites on the other are occupied at equilibrium, for simple one-to-one binding. Take `CNc1cc(-c2ccc3c(N)n[nH]c3c2)nc(N)n1` [GSK2224810]: the Kd with CLK4 is 140 nM; in the experiment on DRAK1, 89 nM; in the experiment with DYRK2 it was 33 nM.

For the compound `COc1ccc(Nc2nccc(N3CCC(NC(=O)c4cc5ccccc5s4)C3)n2)cc1` (stereo not drawn) [GSK1379738], the Kd in the experiment with DDR1 was > 10000 nM.

For the compound `COc1ccc(CSc2nnc(-c3ccc4ncsc4c3)o2)cc1C(F)(F)F`, binding with CLK4 was characterised by a dissociation constant (Kd) of 1100 nM.

In the case of `CC(=O)c1c(C)c2cnc(Nc3ccn(C)n3)nc2n(C2CCCC2)c1=O`, in the experiment with DCAMKL2, the Kd is > 10000 nM.

For the compound `Cc1ccc(NC(=O)Nc2ccc(Cl)c(C(F)(F)F)c2)cc1-c1ccc(C(=O)Nc2ccncc2)cc1` [GSK1398470], in the experiment with DDR1, the Kd is 120 nM.

In the case of `Cc1ccc(NC(=O)Nc2ccccc2F)cc1-c1ccc(C(=O)Nc2ccncc2)cc1` [GSK1398477], the figures for the Kd in the experiment on CSF1R and in the experiment on DDR1 were 2600 nM and 180 nM, respectively.

For `COc1cccc(NC(=O)Nc2ccc(C)c(-c3ccc(C(=O)Nc4ccncc4)cc3)c2)c1` [GSK1398474], the Kd is 3300 nM with CSF1R and 270 nM in the experiment on DDR1.

In the case of `Cn1cnc2c(N)ncnc21` [SKF-97623], the Kd with DAPK1 was > 10000 nM.

Turning to `Nc1nccc(-c2c(-c3ccc(F)cc3)ncn2C2CCN(Cc3ccccc3)CC2)n1` [SB-219980], the dissociation constant Kd was found to be 41 nM in the experiment on CSNK1A1, 7.5 nM in the experiment on CSNK1D, 24 nM in the experiment with CSNK1E and 140 nM in the experiment on DDR1.

Turning to `COC(=O)C(NC(=O)NC1CCN(c2ccnc(Nc3ccc(F)cc3)n2)C1)c1ccccc1` (stereo not drawn) [GSK1379712], in the experiment on CSNK1D, the Kd is > 10000 nM.

In the case of `CS(=O)(=O)CCNCc1nc(-c2ccc3ncnc(Nc4ccc(OCc5ccccc5)c(Cl)c4)c3c2)cs1.Cl` [GW582764], the Kd in the experiment on DDR1 was > 10000 nM.

As to `O=C1NC(=O)C(c2ccc(Cl)cc2)=C1Nc1cccc(Cl)c1` [SB-317651], the Kd with CSNK1G3 is > 10000 nM.

In the case of `COc1ccc(Nc2nccc(N3CCC(NC(=O)C(C)c4ccc(Cl)cc4)CC3)n2)cc1` (stereo not drawn) [GSK1379812], the Kd in the experiment with DYRK1A is > 10000 nM.

Take `Fc1ccc(-c2nn3cccc(F)c3c2-c2ccncc2)cc1` [GW475620]: the Kd in the experiment on CSNK1D is 77 nM; with CSNK1E, 220 nM; in the experiment on DMPK2 it was 1000 nM.

For `CCn1c(-c2c(N)noc2C)nc2cnccc21` [SB-737856], the Kd with DMPK2 is > 10000 nM.

Turning to `COc1ccc(CSc2nnc(-c3ccc4nccn4c3)o2)cc1C(F)(F)F`, in the experiment on CLK4, the affinity, expressed as Kd, was 130 nM.

`COc1ccc2cc(-c3nc(-c4ccccc4C(C)C)[nH]c3-c3ccncc3)ccc2c1` [SB-660566] returned a Kd in the experiment on DDR1 of 330 nM.

Take `COc1ccc(CSc2nnc(-c3ccc4c(c3)CCO4)o2)cc1`: the Kd in the experiment with CLK4 is 1300 nM.

`Cc1ccc(-c2nc(Nc3ccncc3)c3ccccc3n2)s1` [GSK189015]: the Kd in the experiment on EPHA5 is > 10000 nM.

Consider `Fc1ccc(-c2nc[nH]c2-c2ccncc2)cc1` [SB-217360], for which the Kd with CSNK1A1 turned out to be 87 nM; with CSNK1D, 41 nM; in the experiment with CSNK1E, 140 nM.

For the compound `NS(=O)(=O)c1cccc(N/C=C2\C(=O)Nc3ccc(S(=O)(=O)Cc4c(Cl)cccc4Cl)cc32)c1` [GSK398099], the equilibrium dissociation constant (Kd) with DAPK1 is > 10000 nM.

In the case of `c1ccc(-c2ccnc3[nH]ccc23)cc1` [SB-693578], the Kd in the experiment with CSNK1G1 is > 10000 nM.

For the compound `CNc1nc(-c2ccc3c(N)n[nH]c3c2)cc(N2C[C@@H](C(=O)Nc3ccccc3)CC[C@H]2C)n1` [GSK2298859], the Kd with DRAK1 amounted to 89 nM; in the experiment on DRAK2, 83 nM.

`CS(=O)(=O)Cc1ccc(Nc2nccc(-c3c(-c4cccc(NC(=O)C5CCCCC5)c4)nn4ncccc34)n2)cc1` [GSK350559] yielded a Kd with DDR1 of 23 nM.

For `Cc1nccc(-c2c(-c3ccc(F)cc3)ncn2CCCN2CCOCC2)n1.Cl` [SB-282975], the Kd with CSNK1D is 75 nM; with CSNK1E it was 460 nM; in the experiment with DAPK2, > 10000 nM.
